Data on 5 molecules can be found in PubChem BioAssay AID1441 (NMMLSC, 2008).

Screen size: about 220,000 compounds; about 830 (0.38%) were called active. Many of the other results were omitted from the sample, so actives are more common in it than they were. A number with no mark means an inactive call. The rule behind the calls is not given here.

The target of this assay is Regulator of G-protein signaling 16 (Homo sapiens) + Guanine nucleotide-binding protein G(o) subunit alpha (Homo sapiens) (UniProt O15492+P09471). The assay can be described thus: modulators of RGS16 binding to Galphao, primary screen, biochemical, human proteins, multiplexed bead flow cytometry (AID 1441).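 Note: Galphao activated by GDP with aluminum fluoride before binding.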 Particulars: bead-based flow cytometry RGS16-Galphao binding, fluorescence; at 10 µM; actives lie on both sides.
Sequence of Regulator of G-protein signaling 16 (Homo sapiens) + Guanine nucleotide-binding protein G(o) subunit alpha (Homo sapiens) (O15492 whole entry, looked up): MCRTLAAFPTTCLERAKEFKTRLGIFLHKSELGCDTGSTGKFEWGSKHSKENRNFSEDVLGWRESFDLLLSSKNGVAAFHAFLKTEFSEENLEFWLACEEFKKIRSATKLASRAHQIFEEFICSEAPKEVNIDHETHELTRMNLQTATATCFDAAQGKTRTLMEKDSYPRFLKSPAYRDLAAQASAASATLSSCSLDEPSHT
Sequence of Regulator of G-protein signaling 16 (Homo sapiens) + Guanine nucleotide-binding protein G(o) subunit alpha (Homo sapiens) (P09471 whole entry, looked up): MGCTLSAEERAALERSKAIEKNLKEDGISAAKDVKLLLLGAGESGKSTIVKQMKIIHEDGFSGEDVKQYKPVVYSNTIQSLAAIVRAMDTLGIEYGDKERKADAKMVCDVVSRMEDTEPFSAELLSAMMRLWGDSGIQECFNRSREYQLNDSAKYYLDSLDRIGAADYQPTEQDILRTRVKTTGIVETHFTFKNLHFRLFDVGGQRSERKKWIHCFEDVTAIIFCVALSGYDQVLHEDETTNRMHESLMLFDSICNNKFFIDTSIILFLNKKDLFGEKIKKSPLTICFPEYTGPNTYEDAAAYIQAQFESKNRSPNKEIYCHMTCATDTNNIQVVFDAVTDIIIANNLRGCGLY
On to `CC(C)N(CC#CCC1(O)c2ccccc2-c2ccccc21)C(C)C`, for which the binding response (% of control) was 180% [activator] (active).

As for `COc1ccc(CN2C(=O)NC(=O)/C(=C\c3ccc(OC)c(OC)c3OC)C2=O)cc1`, the binding response (% of control) is 97.6%. The figure for `CCOC(=O)C1(Cc2ccc(Cl)cc2)CCN(C(C)CCn2cccn2)CC1` (stereo not given) is 102%; for `O=[N+]([O-])c1ccc(C2C3C(c4ccccc4)=NC4(CCCCC4)N32)cc1` (stereo not given) it is 100%; for `CCOC(=O)c1c(-c2ccccc2)oc2ccc(OC(=O)N(C)C)cc12` it is 116%.
